Results filed as inconclusive are left out. The source made the active and inactive calls. Calls follow the shape of the dose curve; as a rule, active = well fitted cell-killing curve with a large enough effect in the repeat runs; inconclusive = weak or mixed curves, or effect the other way; inactive = no such curve, though single readings can be large or run the other way.
Test: qHTS assay to identify small molecule antagonists of the glucocorticoid receptor (GR) signaling pathway - cell viability counter screen (AID 720693); also: nearly all actives have a fitted effect of over 55% in size
Details: GR-bla HeLa viability, CellTiter-Glo luminescence, 18 h, with 5 nM dexamethasone present; series mostly up to 58.5 µM
Source text: National Center for Advancing Translational Sciences [NCATS]
NIH Chemical Genomics Center [NCGC]
U.S. Environmental Protection Agency [EPA]
National Institutes of Environmental Health Sciences [NIEHS]
National Toxicology Program [NTP]
U.S. Food and Drug Administration [FDA]
The Glucocorticoid receptor (GR) is one of the members of the nuclear receptor family of ligand-dependent transcription factors. GR plays a critical role in carbohydrate, protein and lipid metabolisms and programmed cell death. CellSensor GR-bla HeLa cell line (Invitrogen) contains a beta-lactamase reporter gene under the control of the glucocorticoid response element stably integrated into HeLa cells, a cervical cancer cell line that expresses glucocorticoid receptor. The activation of the reporter gene under culture conditions can be detected by fluorescence intensity. This cell line has been used to screen the Tox21 10K compound library and to identify the compounds that inhibit the GR signaling. The cytotoxicity of the Tox21 compound library against the GR-bla HeLa cell line was tested in parallel by measuring the cell viability using CellTiter-Glo assay in the same wells.
Tox21 Assay Protocol Summary:
The GR-bla HeLa cells were dispensed at 1500 cells/5 ul/well in 1536-well black wall/clear bottom plates using a Multidrop Combi (ThermoFisher Scientific, Waltham, MA) dispenser. After the assay plates were incubated at a 37 C/5% CO2 incubator for 4 hours, 23 nL of compounds dissolved in DMSO, positive controls or DMSO only was transferred to the assay plate by a pintool station (Kalypsys, San Diego, CA), followed by addition of 1 uL of dexamethasone (5 nM, final concentration in the well). The plates were incubated at 37 C for 18 hours. After 1 uL of LiveBLAzerTM B/G FRET substrate was added using a Flying Reagent Dispenser (Aurora Discovery, San Diego, CA), the plates were incubated at room temperature (RT) for 2 hours, and fluorescence intensity was measured by an Envision plate reader (PerkinElmer, Shelton, CT). After measurement of bla assay, 3 ul CellTiter-Glo (Promega, Madison, WI) was added to measure the cytotoxicity and the plates were then incubated at RT for 30 min. The luminescence was measured using a ViewLux (Perkin Elmer) plate reader.

SMILES	outcome
C/C=C/C(=O)CCCC	inactive
Cc1ccc(Br)cc1	inactive
N#CC1(N)CCCCC1	inactive
CC(C)(C)C(=O)NCCCC(=O)O	inactive
N[C@H]1C(O)O[C@H](CO)[C@@H](O)[C@@H]1O (stereo not given in full)	inactive
CCOC(=O)CC	inactive
CC(=O)Nc1ccc(OCCOCCOc2ccc(NC(C)=O)cc2)cc1	inactive
CC(=O)Oc1ccc(C(C)=O)cc1	inactive
CN(C)CCc1c[nH]c2ccc(CS(=O)(=O)N3CCCC3)cc12	inactive
Cc1nnc(C(=O)NC(C)(C)c2nc(C(=O)NCc3ccc(F)cc3)c(O)c(=O)n2C)o1	inactive
CCCCOCCCC	inactive
C[C@@H](CN1CC(=O)NC(=O)C1)N1CC(=O)NC(=O)C1	inactive
CC(O)C(CO)C(C)O (stereo not given)	inactive
Cc1ccc(S(=O)(=O)NC(=O)NN2CC3CCCC3C2)cc1 (stereo not given)	inactive
OCCC(F)(F)C(F)(F)C(F)(F)C(F)(F)C(F)(F)C(F)(F)F	inactive
C=CC(=O)OCC[N+](C)(C)C	inactive
CCOC(=O)COc1ccc2c(C)c(CCN(CC)CC)c(=O)oc2c1Cl	inactive
C=COCCCCO	inactive
Nc1nc(Cl)cc(Cl)n1	inactive
CN(C)c1ccncc1	inactive

SMILES	outcome
Nc1cc(S(=O)(=O)O)ccc1O	inactive
CCOC(=O)CC(C(C)=O)C(C)=O	inactive
CCCCC(CC)COC(=O)CC#N (stereo not given)	inactive
Cc1cc(C)c(C)c(C)c1	inactive
CN1C(CCl)Nc2cc(Cl)c(S(N)(=O)=O)cc2S1(=O)=O (stereo not given)	inactive
CCCCC(CC)CCC(CC(C)C)OS(=O)(=O)O (stereo not given)	inactive
CC1(C)C(=O)C(C)(C)C1=O	inactive
CCCOc1ccc(C(=O)OCCN(CC)CC)cc1N	inactive
CC(C)C(C)C	inactive
CC/C=C/CCCCCCCCCCOC(C)=O	inactive
CCCCCCC(=O)c1ccccc1	inactive
O=C(O)P(=O)(O)O	inactive
CC[N+](C)(CC)CC	inactive
CCCCS	inactive
CCCCNCC	inactive
C[C@]12C=CC(=O)C=C1[C@@H](F)C[C@@H]1[C@@H]2[C@@H](O)C[C@@]2(C)[C@H]1CC[C@]2(O)C(=O)CO	inactive
CCc1ccc(CC)cc1	inactive
COCCCOc1cc(C[C@@H](C[C@H](N)[C@@H](O)C[C@H](C(=O)NCC(C)(C)C(N)=O)C(C)C)C(C)C)ccc1OC	inactive
NCC1CCC(C(=O)Oc2ccc(CCC(=O)O)cc2)CC1 (stereo not given)	inactive
c1coc(Cn2cccc2)c1	inactive

Source: PubChem BioAssay (Tox21)
